According to the supplement of paper PMC10037445:
In all, about 2,900 compounds were measured (“NF-kB SEAP reporter activity, fold change vs agonist alone”: median about 0.99, highest 2% from about 2.6 on). The list comes from a sample in which the highest values are over-represented; it also holds similar structures and randomly drawn compounds.

What was measured:
[1] = test system: RAW-Dual; assay: NF-kB SEAP reporter activity, fold change vs agonist alone; cytotoxicity flag (confluency mask): not cytotoxic; higher = enhanced NF-kB activity
Outline: (§1)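 After 50 nL of library stock was delivered by pin tool to RAW-Dual macrophages (50,000 cells/well, DMEM, 384-well plates), a PRR agonist was added 1 h later and the plates were kept at 37 °C, 5% CO2. Twenty hours later, IRF was read from supernatant by QuantiLuc luminescence and NF-κB by QuantiBlue absorbance at 620 nm. Reporter activity is stated as fold change over agonist-alone wells. Wells with IncuCyte confluency under 70% of agonist controls in both mask sets were counted as cytotoxic.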

[2] = test system: RAW-Dual; assay: NF-kB SEAP reporter activity, fold change vs agonist alone; cytotoxicity flag (confluency mask): cytotoxic (confluency <70% of control); higher = enhanced NF-kB activity
Outline: as §1

[3] = test system: RAW-Dual; assay: NF-kB SEAP reporter activity, fold change vs agonist alone; higher = enhanced NF-kB activity; conditions: cytotoxicity flag (confluency mask): not cytotoxic
Outline: as §1

[4] = agonist: ODN 1826 (TLR9) 0.5 ug/mL
[5] = agonist: Pam2CSK4 (TLR2/6) 0.1 ug/mL
[6] = agonist: Pam3CSK4 (TLR2/1) 0.1 ug/mL
[7] = library stock concentration (final ~1000-fold dilution): 10 mM, agonist: Imiquimod (TLR7) […]
[8] = library stock concentration (final ~1000-fold dilution): 10 mM, agonist: MPLA (TLR4) […]
[9] = library stock concentration (final ~1000-fold dilution): 1 mM, agonist: Imiquimod (TLR7) […]
[10] = library stock concentration (final ~1000-fold dilution): 1 mM, agonist: MPLA (TLR4) […]

SMILES: Nc1nc2cc(-c3ccc4ncc(C(=O)N5CCOCC5)n4c3)ccc2o1 (library stock concentration (final ~1000-fold dilution): 10 mM)
- NF-kB SEAP reporter activity ([1]; agonist: LPS (TLR4) 0.1 ug/mL): 0.841
- NF-kB SEAP reporter activity [1, 4]: 1.02
- NF-kB SEAP reporter activity [1, 5]: 0.774
- NF-kB SEAP reporter activity [1, 6]: 0.811

SMILES: CCOC(=O)c1cnc2ccc(-c3cncc(NS(=O)(=O)c4ccccc4)c3)cn12 (library stock concentration (final ~1000-fold dilution): 10 mM)
- NF-kB SEAP reporter activity ([2]; agonist: LPS (TLR4) 0.1 ug/mL): 7.43
- NF-kB SEAP reporter activity [2, 4]: 2.4
- NF-kB SEAP reporter activity [2, 5]: 1.68
- NF-kB SEAP reporter activity [2, 6]: 3.96

SMILES: Nc1nc2cc(-c3ccc4ncc(C(=O)N5CCOCC5)n4c3)ccc2o1
- NF-kB SEAP reporter activity [3, 7]: 1.09
- NF-kB SEAP reporter activity [3, 8]: 1.09

SMILES: Cn1c(-c2ccccc2C(F)(F)F)nnc1C12CCC(c3noc(C4CC(F)(F)C4)n3)(CC1)CC2
- NF-kB SEAP reporter activity [3, 7]: 0.868
- NF-kB SEAP reporter activity [3, 8]: 1.3

SMILES: Cn1c(-c2ccccc2C(F)(F)F)nnc1C12CCC(c3noc(C4CC(F)(F)C4)n3)(CC1)CC2 (library stock concentration (final ~1000-fold dilution): 10 mM)
- NF-kB SEAP reporter activity ([1]; agonist: LPS (TLR4) 0.1 ug/mL): 1.22
- NF-kB SEAP reporter activity [1, 4]: 0.41
- NF-kB SEAP reporter activity [1, 5]: 0.827
- NF-kB SEAP reporter activity [1, 6]: 1.16

SMILES: CCCCCCOC(=O)c1cc(=O)c(O)c2c(O)c(O)c(OC)cc2c1 (library stock concentration (final ~1000-fold dilution): 1 mM)
- NF-kB SEAP reporter activity ([1]; agonist: LPS (TLR4) 0.1 ug/mL): 1.14
- NF-kB SEAP reporter activity [1, 4]: 0.931
- NF-kB SEAP reporter activity [1, 5]: 0.872
- NF-kB SEAP reporter activity [1, 6]: 0.85

SMILES: CCCCCCOC(=O)c1cc(=O)c(O)c2c(O)c(O)c(OC)cc2c1
- NF-kB SEAP reporter activity [3, 9]: 1.03
- NF-kB SEAP reporter activity [3, 10]: 1.23

SMILES: CCOC(=O)C1=Cc2ccc(C(F)(F)C(F)(F)F)cc2N=C(N)C1 (library stock concentration (final ~1000-fold dilution): .1 mM)
- NF-kB SEAP reporter activity ([1]; agonist: LPS (TLR4) 0.1 ug/mL): 1.34
- NF-kB SEAP reporter activity [1, 4]: 1.25
- NF-kB SEAP reporter activity [1, 5]: 1.09
- NF-kB SEAP reporter activity [1, 6]: 1.17

SMILES: CCOC(=O)C1=Cc2ccc(C(F)(F)C(F)(F)F)cc2N=C(N)C1
- NF-kB SEAP reporter activity ([3]; library stock concentration (final ~1000-fold dilution): .1 mM, agonist: Imiquimod (TLR7) […]): 0.718
- NF-kB SEAP reporter activity ([3]; library stock concentration (final ~1000-fold dilution): .1 mM, agonist: MPLA (TLR4) […]): 1.18

SMILES: CCCN(CCC)C(=O)C1=Cc2ccc(-c3ccc(C(=O)N4CCCC4)cc3)cc2N=C(N)C1 (library stock concentration (final ~1000-fold dilution): 1 mM)
- NF-kB SEAP reporter activity ([1]; agonist: LPS (TLR4) 0.1 ug/mL): 2.58
- NF-kB SEAP reporter activity [1, 4]: 1.07
- NF-kB SEAP reporter activity [1, 5]: 1.16
- NF-kB SEAP reporter activity [1, 6]: 1.26

SMILES: CCCN(CCC)C(=O)C1=Cc2ccc(-c3ccc(C(=O)N4CCCC4)cc3)cc2N=C(N)C1
- NF-kB SEAP reporter activity [3, 9]: 1.22
- NF-kB SEAP reporter activity [3, 10]: 1.82

SMILES: Cl.Nc1ccn(C2OC(CO)C(O)C2O)c(=O)n1 (stereo not drawn) (library stock concentration (final ~1000-fold dilution): 10 mM)
- NF-kB SEAP reporter activity ([1]; agonist: LPS (TLR4) 0.1 ug/mL): 0.959
- NF-kB SEAP reporter activity [1, 4]: 1.65
- NF-kB SEAP reporter activity [1, 5]: 1.16
- NF-kB SEAP reporter activity [1, 6]: 1.35
